This passage reports growth results from PubChem BioAssay (NCI).

About 83,000 compounds went through this panel and 20% of them were active in at least one assay; those are over-represented in the sample as a whole.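 For each line, cells grew in 96-well plates with the test compound present at a single concentration for 48 hours.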 Unmarked numbers belong to inactive results. The source made the active and inactive calls. Rule for the calls: active = growth percent below 10; inactive = the rest.

The assay deals with SK-MEL-5 melanoma. The experiment in a line: NCI-60 one-dose screen, 48 h (100 = growth as untreated, 0 = no growth, -100 = all killed). The following applies: 10 µM unless noted.
For the molecule `O=c1cc(Cc2ccc([N+](=O)[O-])cc2)[nH]c(=O)[nH]1`, the growth is 109%.

With `Cc1csc(NC(c2ccccc2)c2c(C)nc3ccccn23)n1` (stereo not given), the growth was 99.6%.

Consider `Cc1ccc(/C=C2\CN(C(=O)CCN3CCC(=NO)CC3)C/C(=C\c3ccc(C)cc3)C2=O)cc1`, for which the growth is -23.6% (active).

For `O=C1Nc2ccc3c(c2/C1=C\c1cc2c(cc1Br)OCO2)OCO3`, the growth is -19.9% (active).

With `c1ccc(-c2nc(N3CCNCC3)c3nc(-c4ccccc4)oc3n2)cc1`, the growth was 36.2%.

In the case of `CCN(CC)c1ccc(CNc2ccnc3ccccc23)cc1`, the growth was 8.05% (active).

Take `CN(CCCCN(C[C@H]1Cc2ncccc2CN1)[C@H]1CCCc2cccnc21)C1CCC(F)(F)CC1`: the growth is 104%.

As to `ClC(Cl)c1nc(-c2ccccc2)nc2cc(-c3ccccc3)nn12`, the growth was 90.4%.

Take `O=[N+]([O-])c1ccc(OCCCOc2ccccc2)cc1`: the growth was 105%.

As to `N#C/C(=C1C=C/C(=N/O)C(Cl)=C/1)c1ccc(Cl)cc1`, the growth is 93.5%.

With `CCCCC(CC)OC(=O)C(Br)CC` (stereo not given), the growth was 102%.

Regarding `C=C[C@@H]1C[C@@H]2Cc3c(C)cc(C)cc3N1O2`, the growth was 103%.

Take `C=C[C@@H]1C[C@@H]2Cc3ccccc3N1O2`: the growth is 107%.

Regarding `CC(=O)OC[C@]12CC[C@H]3[C@@H](C[C@H]4O[C@]45CC=CC(=O)[C@]35C)[C@]1(O)CC[C@@]2(O)[C@@](C)(O)C1CC(C)=C(C)C(=O)O1` (stereo not given in full), the growth was -78.7% (active).

For the molecule `CO[C@H]1NC(=O)N(S(=O)(=O)c2ccc(Cl)cc2)[C@@H]1OC`, the growth was 108%.
